This is a sample that favours compounds with a hit; in the whole collection about 1.8% have one here.
p53ts 32C tox – cytotoxicity in p53ts cells at permissive temperature; H1299-p53A138V at 32C, ATP luminescence viability, 24 h; Potency, µM (doses to about 46.1 µM), for the others: at the top dose activity change, negative = cytotoxicity, usual class: cytotoxic; 130,000 compounds, 0.93% hits; AID 924;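 also: 0% = DMSO and -100% = full killing by reference compound; nearly all actives have a fitted effect of over 55% in size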
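Cells: H1299 p53ts (A138V), 600/well, pre-incubated 16–30 h at 37C. Cpd up to 46 uM, 24 h, 32C. Readout: ATPlite luminescence, 20 min RT. Normalization: DMSO vs tamoxifen 100 uM. AC50 by Hill equation.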
p53ts 39C tox – kills p53ts cells at the nonpermissive temperature; H1299-p53A138V viability at 39C, ATP luminescence, 24 h; Potency, µM (highest dose often 46.1 µM), for inactives: at the highest dose activity change, negative = cell killing, hits mostly cytotoxic; 130,000 compounds, 1.5% hits; also: % is scaled to controls: 0 for no effect and ±100 for the full control effect; nearly all actives have a fitted effect of over 55% in size
Imprint erasure – genomic imprint erasure induction; Potency, µM (top dose mostly 60.7 µM), for the others: at the top dose activity change, positive = activation, usual class: activators; mouse ES Peg3-LacZ reporter, beta-gal luminescence, 40 h; 110,000 compounds, 0.02% hits; AID 1948
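Readout: BetaGlo luminescence (5 min, room temp) for LacZ from the normally silent maternal Peg3 allele in female Peg3LacZ-Neo ES cells. Cells 300/well, 40 h, 37C, 5% CO2. Data normalized per plate to negative controls.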
The depositor's hits bear a star; ? = inconclusive; nt = no result shown; [ ] = another dose, or the depositor's remark. Calls follow the shape of the dose curve; as a rule, active = well fitted curve in the direction sought with a large enough effect; inconclusive = small, poorly fitted or top-dose-only effect, or another doubt; inactive = no such curve, though single readings can be large; an effect the other way counts as inactive or inconclusive. Potency is read from the fitted curve at half-maximal effect.

SMILES	p53ts 32C tox	p53ts 39C tox	Imprint erasure
CNc1ncnc2ccc(-c3ccccc3C#N)cc12	12.7%	10.6%	-39.8%
Cc1cnc(NC(=O)CSc2nnc(COc3c(C)cccc3C)o2)s1	-8.2%	4.2%	7.9%
COc1ccc(NC(=O)Cn2c(=O)n(-c3ccccc3)c(=O)c3ccc(C(=O)NCc4ccc5c(c4)OCO5)cc32)cc1	?	27.4%	-4.0%[10.9 µM]
COc1ccc(CC(=O)Nc2cc(-c3nc4cccnc4s3)ccc2C)cc1	?	12.6µM*	-17.2%[10.9 µM]
CCOC(=O)c1cnn(-c2ccc(C(=O)Nc3cccc(C(C)=O)c3)cc2)c1N	18.7%	42.5%	-9.1%[10.9 µM]
Cc1cccc(N2CCN(C(=O)C3CCN(S(=O)(=O)Cc4ccccc4)CC3)CC2)c1C	-7.2%	-5.3%	-11.1%[10.9 µM]
CC1(N)CCC(C(C)(C)N)CC1 (stereo not drawn)	9.9%[1.84 µM]	15.6%	-3.8%
CCCN(CCC)CCCNC(=O)Cn1ncc2c3ccccc3n(Cc3ccccc3F)c2c1=O	-3.7%	?	-5.5%[10.9 µM]
Cc1cc(Cl)ccc1NC(=O)CS(=O)(=O)c1cccc2nsnc12	-0.5%	-21.2%	-3.8%[10.9 µM]
O=C(COc1ccccc1Cl)Nc1nc2c(s1)CCCC2	-14.9%	-18.3%	-13.9%[10.9 µM]
Cc1ccc(-n2nc3c(N4CCC(C(=O)NCCc5ccccc5C)CC4)nnc(C)c3c2C)cc1	?	20µM*	-6.8%[10.9 µM]
O=C(O)CC1c2ccccc2CCN1C(=O)Nc1cc(Cl)ccc1Cl (stereo not drawn)	-2.2%	-14.6%	-3.1%[10.9 µM]
O=C(Cn1ccc2ccccc2c1=O)N1CCN(Cc2ccc3c(c2)OCO3)CC1	-2.8%	-13.7%	-11.1%
COc1cc(-c2cc(=O)c3ccccc3o2)ccc1O	-14.0%	-18.3%	-58.2%
Cc1ccccc1S(=O)(=O)Cc1ccc(C(=O)N2CCN(c3cccc(Cl)c3)CC2)o1	10.0%	?	-14.8%[10.9 µM]
CCN(CC)CC(C)CNC(=O)c1cc(-c2ccc(Br)s2)nc2ccccc12 (stereo not drawn)	-22.1%	?	-11.2%[10.9 µM]
COc1ccc(C)cc1NC(=O)Cc1c(C(=O)O)c(C)cn1C	14.4%	9.4%	19.5%[10.9 µM]
Cc1cccc(CS(=O)(=O)c2ncc(Cl)c(C(=O)NCc3ccccc3)n2)c1	25.1µM*	5.01µM*	-27.5%[10.9 µM]
COc1ccc(Nc2cc(C(=O)NCCCN3CCN(c4ccc(OC)cc4)CC3)c3ccccc3n2)cc1	?	12.6µM*	-19.6%[10.9 µM]
CCC(C)C(=O)N1CCc2cc(-c3csc(N)n3)ccc21 (stereo not drawn)	10µM*	12.6µM*	-24.7%
CC(C)(C)OC(=O)C1=NOC2(C=CC(=O)C=C2)C1	?	3.1%[9.22 µM]	nt
Cc1ccc(CNC(=O)c2sc3nc(-c4ccccc4)cn3c2C)cc1	-2.7%	-21.7%	-4.3%[10.9 µM]
O=S1(=O)C=C(Sc2nnc(-c3ccccc3)o2)c2ccccc21	12.6µM*	?	-53.5%
COc1ccc(C(=O)NCC(c2ccc(N(C)C)cc2)N2CCc3ccccc32)cc1 (stereo not drawn)	-12.5%	10µM*	-14.7%[10.9 µM]
Cc1ccc(-n2nc3c(N4CCC(C(=O)NCCc5ccccc5)CC4)nnc(C)c3c2C)cc1	-19.0%	-11.6%	-8.4%[10.9 µM]
SMILES	p53ts 32C tox	p53ts 39C tox	Imprint erasure
CCC(C(=O)NCCc1ccc(OC)c(OC)c1OC)n1nc(C)c2sc3ccccc3c2c1=O (stereo not drawn)	-7.9%	-28.8%	-12.6%[10.9 µM]
COc1ccc(-n2nc(C(=O)NCC(=O)N3CCN(c4ccccn4)CC3)c3ccccc3c2=O)cc1	12.6µM*	12.6µM*	-8.5%
CC(C)CCn1c(/C=C/c2ccccc2)nc2ccccc21	?	?	-5.7%[10.9 µM]
COc1ccc(NC(=O)c2cccs2)cc1OC	-21.1%	-14.5%	-24.6%
Fc1ccccc1Cc1cn2cc(-c3ccc(Cl)cc3)nc2s1	?	10µM*	7.0%[10.9 µM]
CCc1cccc(-n2nnc(-c3nsc(NC(=O)c4cccs4)n3)c2C)c1	-19.1%	10µM*	-20.1%[10.9 µM]
CCS(=O)(=O)c1oc(-c2ccc(F)cc2)nc1S(=O)(=O)c1ccc(Br)cc1	7.08µM*	1.58µM*	-34.0%[10.9 µM]
Clc1ccc(-c2nnc(SCc3ccon3)o2)c(Cl)c1	10µM*	10µM*	-69.5%
Cc1cc(-c2ccc(S(=O)(=O)Nc3cc(Cl)ccc3C)s2)on1	-0.8%	?	24.5%[10.9 µM]
COc1ccc(C2CC(=O)Nc3cc4c(cc32)OCO4)c(OC)c1 (stereo not drawn)	7.3%	-18.7%	-9.2%[10.9 µM]
CS(=O)(=O)c1ccc2nc(NC(=O)c3ccco3)sc2c1	12.6µM*	12.6µM*	-78.6%
COC(=O)N1CCC2(CCCN(Cc3nccs3)C2)CC1	5.0%	-1.1%	nt
